PfHsp90 yeast 2: inhibits growth of yeast expressing Plasmodium falciparum Hsp90. 310,000 compounds, 0.32% hits. AID 504621. S. cerevisiae expressing PfHsp90, BacTiter-Glo ATP, 48 h; yeast lacking PDR1 and PDR3 efflux regulators. inhibition, % at 9.4 µM;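 active = every replicate shows inhibition above about 80%, whatever the replicate mean, limit read from the data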;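 also: 0% = DMSO neutral controls and 100% = 20 µM radicicol positive controls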
tim10-1 inh: tim10-1 yeast growth inhibition; S. cerevisiae tim10-1 ts strain growth, BacTiter-Glo, 24 h; 330,000 compounds, 2.2% hits; inhibition, % at 20 µM;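 active = inhibition of at least 40%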;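 also: mutant grown at 25 °C; 0% = DMSO wells with yeast and 100% = wells holding no yeast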
tim23-1 inh: growth inhibitors of tim23-1 mutant yeast; S. cerevisiae tim23-1 growth, BacTiter-Glo luminescence, 24 h; inhibition, % at 20 µM; 330,000 compounds, 1.3% hits; AID 463212;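 active = growth inhibition of the mutant yeast at or above 50%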;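 also: temperature-sensitive mutant grown at 25 °C; plate controls were DMSO-treated mutant yeast for no effect and medium wells lacking yeast for full effect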
TIM10 inh: inhibits growth of TIM10 yeast strain; S. cerevisiae TIM10 strain growth, BacTiter-Glo luminescence, 24 h; inhibition, % at 10 µM; 330,000 compounds, 1.4% hits; AID 463195;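 active = inhibition of 40% or more at the single tested concentration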;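 also: wild-type TIM10 isogenic control strain grown at permissive 25 °C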
Mot1-301 SUMO: SUMOylation pathway inhibition by Mot1-301 growth rescue; 320,000 compounds, 1% hits; growth rescue, % at 18.8 µM; S. cerevisiae Mot1-301 growth rescue, ATP luminescence, 38.5C; percent above DMSO median, 100 means doubled;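 active = every valid replicate shows activation above 250% relative to neutral control wells; inactive = the rest, any valid replicate at or below 250%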;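 also: OY570 slx delta 5 strain wells were the positive control but not used for scaling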
tim10-1 conf: confirmation of tim10-1 mutant yeast growth inhibitors | shares compounds with tim10-1 inh | S. cerevisiae tim10-1 ts strain growth, BacTiter-Glo, 24 h | inhibition, % at 20 µM | 7,400 compounds, 56% hits;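 active = inhibition of yeast growth at or above a set limit in either of two repeat tests at 20 µM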;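 also: tim10-1 mutant grown at permissive 25 °C to find synthetic lethal compounds; 0% = DMSO yeast wells and 100% = medium wells without yeast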
TIM10 conf: confirmation of TIM10 yeast growth inhibitors. inhibition, % at 10 µM. S. cerevisiae tim10 strain growth, BacTiter-Glo luminescence, 24 h. shares compounds with TIM10 inh. AID 463215. 4,600 compounds, 63% hits;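 active = inhibition of yeast growth at or above a set limit in either of two replicates at 10 µM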;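 also: this counterscreen used the strain with wild-type TIM10; 0% = yeast with DMSO and 100% = medium wells lacking yeast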
tim23-1 conf: confirmation of tim23-1 mutant yeast growth inhibitors. AID 463218. inhibition, % at 20 µM. shares compounds with tim23-1 inh. S. cerevisiae tim23-1 growth, BacTiter-Glo luminescence, 24 h. 4,400 compounds, 83% hits;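 active = inhibition above about 39% in either of two replicate wells at 20 µM, limit read from the data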;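 also: temperature-sensitive tim23-1 mutant grown at 25 °C; 0% = DMSO wells with yeast and 100% = medium wells without yeast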
Active calls of the source: *. Shown are actives, neighbours in structure and some others; about 4.4% of the full set was active somewhere.

COc1cc(C(C[N+](=O)[O-])c2c(-c3ccccc3)cc3ccccn23)cc(OC)c1OC (centres undefined) was read as PfHsp90 yeast 2 -2, tim10-1 inh 41*, tim23-1 inh 54*, TIM10 inh 34, Mot1-301 SUMO -2, tim10-1 conf 33* and tim23-1 conf 69*.
`CC(CCc1ccccc1)N1CCN(C)CC1` (centres undefined) gave PfHsp90 yeast 2 -7, tim10-1 inh 6, tim23-1 inh 12, TIM10 inh -2 and Mot1-301 SUMO 4.
Cc1ccc(Nc2cc(C)nn2-c2nc(C)cc(=O)[nH]2)cc1 was read as PfHsp90 yeast 2 105*, tim10-1 inh 63*, tim23-1 inh 68*, TIM10 inh 76*, Mot1-301 SUMO 22, tim10-1 conf 47*, TIM10 conf -17 and tim23-1 conf 52*.
Screening N/C(Cc1ccc([N+](=O)[O-])cc1)=N\OC(=O)c1ccccc1Br returned PfHsp90 yeast 2 -70, tim10-1 inh 52*, tim23-1 inh 62*, TIM10 inh 88*, Mot1-301 SUMO 750, tim10-1 conf 56*, TIM10 conf -8 and tim23-1 conf 88*.
For COC(=O)[C@@H](Cc1ccccc1)NC(=O)NCCc1ccc(OC)c(OC)c1 the results were PfHsp90 yeast 2 -31, tim10-1 inh -9, tim23-1 inh 19, TIM10 inh 10 and Mot1-301 SUMO -11.
For COc1ccc(Cn2c(SCc3ccccc3C)nc3cc(OC)c(OC)cc3c2=N)cc1 the results were PfHsp90 yeast 2 11, tim10-1 inh 50*, tim23-1 inh 51*, TIM10 inh 3, Mot1-301 SUMO -17, tim10-1 conf -27 and tim23-1 conf 1.
C=CCOn1c(=O)c(-c2cccs2)[n+]([O-])c2ccccc21 was read as tim10-1 inh 53*, tim23-1 inh 61*, TIM10 inh 41*, Mot1-301 SUMO 23, tim10-1 conf 21, TIM10 conf 33* and tim23-1 conf 70*.
For O=C(O)c1ccc(S(=O)(=O)N2CCC(NC(=O)C3CCCCC3)CC2)cc1 the results were PfHsp90 yeast 2 2, tim10-1 inh -14, tim23-1 inh 3, TIM10 inh 3 and Mot1-301 SUMO 3.
CCOC(=O)/C=C/C(=O)Nc1ccc(Oc2ccccc2)cc1 was read as tim10-1 inh 50*, tim23-1 inh 55*, TIM10 inh 33, Mot1-301 SUMO 27, tim10-1 conf 49* and tim23-1 conf 66*.
O=c1c2ccccc2nc(/C=C/c2ccc([N+](=O)[O-])cc2)n1CCCO was read as PfHsp90 yeast 2 9, tim10-1 inh 6, tim23-1 inh 5, TIM10 inh 5 and Mot1-301 SUMO -10.
Screening CCn1c(O)c(/C=C2\C=NN=C2c2ccccc2)sc1=S returned PfHsp90 yeast 2 11, tim10-1 inh 51*, tim23-1 inh 50*, TIM10 inh 33, Mot1-301 SUMO -10, tim10-1 conf 32* and tim23-1 conf 54*.
For NNc1nc(-c2ccccc2Cl)c2cc(Br)ccc2n1 the results were PfHsp90 yeast 2 -9, tim10-1 inh 49*, tim23-1 inh 57*, TIM10 inh 41*, Mot1-301 SUMO 9, tim10-1 conf 37*, TIM10 conf 30* and tim23-1 conf 43*.
`O=C(Cc1ccccc1)NS(=O)(=O)c1ccc(N=NN2CCOCC2)cc1` gave PfHsp90 yeast 2 -4, tim10-1 inh 10, tim23-1 inh 4, TIM10 inh 10 and Mot1-301 SUMO -18.
`O=C(c1ccc2c(c1)OCO2)N1CCN(CCN2C(=O)c3cccc4cccc(c34)C2=O)CC1` gave PfHsp90 yeast 2 13.
